tested on: PPARa:RXRa (NR concentration 270 nM, RXRa partner concentration 90 nM); assay: PBM binding z-score (relative to random genomic background probes); higher = stronger binding; sequences stand for … in GC…GCGATTGACAGCGTAGAATGAAGG
How it was run: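 Binding buffer was PBS pH 7.4 with 2% milk, 0.02% Triton X-100, 1 mM DTT, 0.2 mg/mL BSA and 0.4 mg/ml salmon testes DNA. In it, ligand-free nuclear receptor dimers were incubated 1 h on custom Agilent 4×180K protein-binding microarrays carrying double-stranded probes. Antibodies against each partner (one per run) detected binding, and z-scores were calculated against random background probes after regression normalization of scanned fluorescence.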

Row | Sequence | PBM binding z-score
1 | CAAACTAGCTCAAAGGTCAAAGTCGAGCCAACCA | 6.14
2 | GGAACGAGGGCAAGTCGATAGCAGAGTTTGATGG | 1.48
3 | CAGCGTAGGTCAGGGCCAGTATAGGAGGAACGTT | 2.46
4 | TATTGTAGATCAACAGGAGGTTAAGAAAGATCGA | 1.46
5 | CAGCCTAGGTCAGGGCCAATATAGGAGGAACGTT | 2.05
6 | CTCGAAAAGTCGTGCTCAGGTGAGTATACCAAAC | 0.252
7 | GCGATTGGGGCAAAGCAGGTTACCATAAGGTTGG | 1.11
8 | TCGTGTAGATCAACAGGAGGTTAAGAAAGATCGA | 1.22
9 | CCTATTAGTTTACCATAAGGGCAACCGAAGCTCG | 0.641
10 | GCTAGTCGGTCAGTAAAAGGTCACACACCGGTCG | 4.67
11 | TCTATTAGTTGAACGGCAACCGACGAGTCCGTTT | 0.859
12 | ATCTCTAAGTAACAAGTTCAGTGAAAGAGAGGAC | 0.572
13 | GCTAGTTGGTCAGTAAAAGGTCCCACACCGGTCG | -0.0763
14 | TCATATAGGTAAACGGTGAAAGTCGGTGTGGTAA | 2.17
15 | ACTAGTTGGTCAGCTGAGGTCACATACAATTCGG | 3.41
16 | CGTCCAAGGTCATAGGAGGTCAGTGAGGACAGAT | 5.86
17 | TCATATAGGTAAATGCTAGGTGAAAGTGCGATCT | 1.87
18 | TCCAGTAGGTTAGGGGCATTCAGAATGGCGTCGA | 1.72
19 | CTCGAAAGGTCGTGCTCAGGTGAGTAGACCAAAC | 4.81
20 | CCTAGTAGGTCAGGAGGTCACACACCGGATATGA | 5.81

Row | Sequence | PBM binding z-score
21 | CAAACTAGGTCACGAAAGTTCAAAGTCGAATGAC | 6.14
22 | TCTTGTAGATCAAGGGTTAAGAAAGCCGAAGCCT | 3.12
23 | TTACCAAGATGAGCTGAGGTCGTTGATCCAACTC | 0.853
24 | CCTTACGGGTCAAGGTTATAGCGCGGGTGGTACG | 5.04
25 | TAGTCTAGGTCATGGGCCAGTATACCACGCGAAC | 4.88
26 | ATCTCTAGGTAAAAGTTCAGTCAATCCCGAGGAT | 4.61
27 | AGTCAAAGTTCACTAGGGAACGTAAGATTCAGCT | 4.19
28 | CGTCCAAGGTCATAGAAGGTCAGTGAAGACAGAT | 5.53
29 | CCAGACAGGTGACAGGTAACTCAGTCTGGTACGC | 0.79
30 | CTCGAAAGGTCGTGCTCACGTGAGTATACCAAAC | 5.07
31 | TTACCAAGGTGAGCAGAGGTCGTTGATCCAACTC | 2.38
32 | ATGTCTAGGTAAAGTTCAGTGAAAGATCGATAGA | 2.56
33 | CCGACTGGGGCACAAAGGTTACCATACCATCCGG | 3.24
34 | TATACAGGGTCAAAGGCCAGCGTACGAATGTCGA | 6.28
35 | CCTACTGGGCAATTCAGAGGTCATTGATCATATG | 3.51
36 | ACTATTAGTTGACTTGGGGCAACCGATACGACGC | -0.000395
37 | CCGACTTGGGCAGAAAGGTTACCATACCATCCGG | 1.44
38 | GCTAGCACGCCATTTGGGTCACTCAATGACGGGC | 1.13
39 | TCGAGTAGGTTAGGGGCATTCAAAATGGCGTCGA | 1.38
40 | CCTCGGAGGACAGAAGGTCAGAGCCGTCCGCTTT | 1.93

From the supplement of paper PMC6555819
